PubChem BioAssay (NCI)
Compounds without any hit were thinned out: in the full panel of roughly 83,000, 20% have a hit.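 The endpoint reported here, percent growth, reads 100 for growth as untreated, 0 for no net growth and -100 for all cells dead.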 Values without a mark were called inactive. Active and inactive are the calls of the source. How the source made its calls: active means growth percent below 10; inactive means the rest.

How the values were obtained:
Experiment in all cases: NCI-60 one-dose screen, 48 h (100 = growth as untreated, 0 = no growth, -100 = all killed)
Conditions in all cases: 10 µM unless noted
NCI-H23 lung = tested on: NCI-H23 lung
NCI-H226 lung = tested on: NCI-H226 lung
NCI-H322M lung = tested on: NCI-H322M lung
HOP-62 NSCLC = tested on: HOP-62 NSCLC
NCI-H460 lung = tested on: NCI-H460 lung
HOP-92 NSCLC = tested on: HOP-92 NSCLC
NCI-H522 lung = tested on: NCI-H522 lung
A549/ATCC NSCLC = tested on: A549/ATCC NSCLC
786-0 renal = tested on: 786-0 renal
COLO 205 colon = tested on: COLO 205 colon
DU-145 prostate = tested on: DU-145 prostate
K-562 leukemia = tested on: K-562 leukemia
MALME-3M melanoma = tested on: MALME-3M melanoma
MDA-MB-231 breast = tested on: MDA-MB-231 breast
RXF 393 renal = tested on: RXF 393 renal
SF-268 CNS = tested on: SF-268 CNS
SF-295 CNS = tested on: SF-295 CNS
SF-539 CNS = tested on: SF-539 CNS
UACC-257 melanoma = tested on: UACC-257 melanoma
M14 melanoma = tested on: M14 melanoma

SMILES | growth (NCI-H23 lung) | growth (NCI-H226 lung) | growth (NCI-H322M lung) | growth (HOP-62 NSCLC) | growth (NCI-H460 lung) | growth (HOP-92 NSCLC) | growth (NCI-H522 lung) | growth (A549/ATCC NSCLC) | growth (786-0 renal) | growth (COLO 205 colon) | growth (DU-145 prostate) | growth (K-562 leukemia) | growth (MALME-3M melanoma) | growth (MDA-MB-231 breast) | growth (RXF 393 renal) | growth (SF-268 CNS) | growth (SF-295 CNS) | growth (SF-539 CNS) | growth (UACC-257 melanoma) | growth (M14 melanoma)
COc1ccc(CCNc2nc(SC)nc(-c3cccc([N+](=O)[O-])c3)c2C#N)cc1OC | 92.7% | 49.2% | 88.2% | 67.6% | 88.5% | 75.8% | 66.7% | 82.2% | 93.2% | 113% | 91.7% | 92.1% | 77.8% | 83.1% | 90.1% | 63.6% | 88.5% | 74.6% | 89.7% | 93.1%
COc1cc2c(cc1-c1c(C)noc1C)ncc1nc(C3CCOCC3)n([C@@H](C)COC(F)F)c12 | 64.6% | 58.2% | 48.3% | 35% | 61% | 31.8% | 33.9% | 42.4% | 49.6% | 26.9% | 73.1% | 34.2% | 66.3% | 42.8% | 59.4% | 70.8% | 52% | 31.8% | 36.7% | 41%
Cc1cc(C)nc(SC2=C(Nc3ccc(C)c(Cl)c3)C(=O)N(Cc3ccccc3)C2=O)n1 | 62.4% [30 µM] | 74.5% [30 µM] | 82% [30 µM] | 86.9% [30 µM] | 52.4% [30 µM] | -4.65% [30 µM] (active) | 73.8% [30 µM] | 41.2% [30 µM] | 68.6% [30 µM] | 81.2% [30 µM] | 87.8% [30 µM] | 32.5% [30 µM] | 66.4% [30 µM] | 39.1% [30 µM] | 51.4% [30 µM] | 64.6% [30 µM] | -3.52% [30 µM] (active) | 85.8% [30 µM] | 67.4% [30 µM] | 64% [30 µM]
CCCCN(CCCC)CCCn1c(-c2ccccc2)ccc1-c1ccccc1 | 52.9% | 53.6% | 86.7% | 87.9% | 67.7% | 44.7% | 58.3% | 76% | 72.7% | 61.3% | 68.3% | 52.2% | 86.2% | 22.9% | 82.8% | 73.7% | 60% | 67.4% | 90.1% | 77.6%
CCCCCCCCCCCCC[N+](C)(C)Cc1ccccc1 | -22.8% (active) | -8.07% (active) | 82.5% | -73.1% (active) | 0.965% (active) | -64.3% (active) | -60.1% (active) | 40.5% | -56.1% (active) | -91.8% (active) | 0.808% (active) | 2.97% (active) | -44.7% (active) | -55.6% (active) | -73.3% (active) | -84.5% (active) | 13.5% | -73% (active) | -44.2% (active) | -66.6% (active)
Oc1ccccc1-c1nnc(CNc2ccc(Cl)cc2)o1 | 34.8% | 30.1% | 32% | 25.7% | 7.25% (active) | 52.5% | 25.9% | 20.9% | 36.7% | 14.8% | 35.5% | 13.1% | 44% | 46.9% | 37% | 27.4% | 40.6% | 26.7% | 12.4% | 10.8%
O=c1c(F)cn(Cc2ccccc2CCl)c(=O)n1Cc1ccccc1CCl | -63.1% (active) | -22% (active) | -19.3% (active) | -51.7% (active) | -75% (active) | -77.5% (active) | -61.6% (active) | 1.3% (active) | -54.7% (active) | -75.3% (active) | -51.3% (active) | -6.67% (active) | -28.1% (active) | -19.4% (active) | -30.7% (active) | -16% (active) | -62.4% (active) | -24.1% (active) | -48.1% (active) | -63.6% (active)
COc1cccc(/C=C2\SC(=Nc3ccc(NC(C)=O)cc3)NC2=O)c1OC | 92.2% | 103% | 94.3% | 92.3% | 99.7% | 55.3% | 89.2% | 96% | 67.9% | 111% | 85.1% | 101% | 107% | 102% | 83.1% | 99% | 81.3% | 94.4% | 100% | 98.1%
O=C(COc1cccc(/C=C2\CSc3ccccc3C2=O)c1)Nc1nccs1 | 19.7% | 104% | 98.7% | 88.1% | 91.5% | -52% (active) | -60.3% (active) | 95.1% | 101% | 113% | 106% | -58.1% (active) | 16.9% | 80.6% | 71% | 43.5% | 115% | 75.3% | 86% | 39.1%
CCN(CC)CCCCNc1c2ccc(Cl)cc2nc2ccc(OC)cc12 | -42.8% (active) | -53.7% (active) | -30.4% (active) | 2.75% (active) | -23.8% (active) | -30.7% (active) | -37.4% (active) | 9.02% (active) | -16.6% (active) | -52% (active) | -2.29% (active) | -19% (active) | -65.6% (active) | -52.4% (active) | -61% (active) | -23.1% (active) | -58.7% (active) | -83% (active) | -37.1% (active) | -71.3% (active)
COc1ccc2c(c1)O/C(=C\c1cccc(OCC(=O)Nc3nc4c(s3)CCCC4)c1)C2=O | 37.8% | 86.9% | 95.4% | 103% | 115% | -23.4% (active) | -91.4% (active) | 94.6% | 89.9% | 113% | 42.8% | 24.5% | 109% | 65.9% | -15.4% (active) | 89.4% | 75.8% | 87.8% | 95.1% | 90.9%
COc1ccc(C(=O)c2sc3nc4c(c(-c5cccnc5)c3c2N)CCCC4)cc1OC | 97.7% | 86.3% | 99.5% | 80.7% | 77.4% | -11.7% (active) | 83% | 82.2% | 87.5% | 94.6% | 91.4% | 15.2% | 83.5% | 38.3% | 51% | 64.9% | 93.2% | 73.4% | 98.3% | 118%
O=C1c2ccccc2C(=O)c2c1ccc1[nH]c(-c3cccs3)nc21 | 84.5% | 91.9% | 60.9% | 102% | 73.7% | 80.8% | 78.9% | 66.7% | 99.9% | 103% | 88.9% | 80.7% | 81.9% | 70.9% | 81% | 87.6% | 120% | 77.5% | 87.5% | 106%
COc1ccc(C2CC(c3ccc4ccccc4c3)=NN2/C=C2\SC(=S)N(NC(=O)Cc3ccccc3Nc3c(Cl)cccc3Cl)C2=O)cc1 (stereo not given) | 40.5% | 45.9% | 42.8% | 23.7% | 9.42% (active) | 38.5% | -15.4% (active) | 23.6% | 13.8% | 55.6% | 12.2% | 10.6% | 52.9% | 41% | -8.96% (active) | 34.6% | 14.1% | -16.9% (active) | 56.2% | -25.1% (active)
CCOC(=O)c1sc2nc(-c3cccc(OC)c3)nc(N3CCOCC3)c2c1C | 93.5% | 79.5% | 94.4% | 110% | 101% | 80.3% | 85.8% | 84% | 92.8% | 108% | 101% | 97.2% | 117% | 95% | 95.6% | 88.4% | 99.5% | 98.8% | 115% | 120%
